# High-throughput results as filed in PubChem.
# TGFb SMAD3 inh: blocks TGF-b signaling. HepG2 CAGA-GFP TGF-b/SMAD3 reporter, GFP fluorescence, 18 h; TGF-beta stimulated, 500 pg/mL final. Potency, µM (highest dose often 46.1 µM), usual class: inhibitors. 410,000 tested, 1.2% active. AID 588855; note: nearly all actives have a fitted effect of over 65% in size
#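 First, reporter cells (HEPG2 CAGA-GFP) rested 2 h at 37 degrees C. Next, compounds were pinned in and TGF-beta added to 500 pg/mL final. After 18 h, GFP was imaged per cell and summed per well.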
# ATXN2 expr inh: inhibitors of ATXN2 expression. HEK-293 ATXN2-luciferase reporter, luminescence, 24 h. Potency, µM (highest dose often 57 µM), usual class: inhibitors. AID 1745845. 360,000 tested, 0.72% active; note: nearly all actives have a fitted effect of over 55% in size
#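 qHTS (up to 57 uM final) was run with 24 h compound exposure of reporter cells at 37 °C. Each well was multiplexed: SteadyGlo luminescence measured ATXN2-luciferase expression after a fluorogenic Gly-Phe-AFC viability readout (25 uM final).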
# GLP1R ag: activates the human GLP-1 receptor; HEK293 GLP-1R CRE-luciferase, luminescence, 4-6 h; cells express a hypersensitive GLP-1R form; P43220; 380,000 tested, 0.007% active; AID 624172; Potency, µM (series often up to 45.6 µM), most hits filed as activators
# Target sequence (P43220 whole entry, looked up): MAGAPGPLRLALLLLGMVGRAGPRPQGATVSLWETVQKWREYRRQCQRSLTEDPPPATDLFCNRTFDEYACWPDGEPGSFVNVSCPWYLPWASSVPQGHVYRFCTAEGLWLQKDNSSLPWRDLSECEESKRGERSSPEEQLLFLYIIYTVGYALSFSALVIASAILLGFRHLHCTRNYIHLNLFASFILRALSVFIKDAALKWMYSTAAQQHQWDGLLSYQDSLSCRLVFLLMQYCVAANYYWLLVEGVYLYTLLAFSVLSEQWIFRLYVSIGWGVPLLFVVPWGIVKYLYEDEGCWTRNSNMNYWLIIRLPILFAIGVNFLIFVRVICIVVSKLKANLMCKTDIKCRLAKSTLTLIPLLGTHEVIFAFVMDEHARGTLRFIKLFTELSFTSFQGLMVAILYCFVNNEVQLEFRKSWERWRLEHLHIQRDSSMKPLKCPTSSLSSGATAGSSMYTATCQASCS
# HepG2 tox: counter-screen for TGF-b inhibitors: cytotoxicity in HepG2 cells. 410,000 tested, 0.76% active. Potency, µM (titrated, usually from 46.1 µM), most hits filed as cytotoxic. HepG2 CAGA-GFP viability, ATP luminescence, 18 h
#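 CellTiter-Glo luminescence gave cytotoxicity after 18 hours at 37 degrees C. The cells were HepG2 CAGA-GFP in 1% FBS DMEM, stimulated with 500 pg/mL TGF-beta after compound addition. %Activity was normalised to no-cell wells (complete cell-killing) and DMSO (no toxicity), and curves were fitted and classified.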
# GLP1R inv ag: acts as inverse agonist at human GLP-1 receptor. P43220. HEK293 GLP-1R CRE-luciferase, luminescence, 24 h; GLP-1R form is constitutively active. Potency, µM (doses to about 38.3 µM), usual class: inhibitors. 410,000 tested, 1.6% active. AID 624417; note: nearly all actives have a fitted effect of over 55% in size
#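 HEK293 cells stably co-expressing constitutively active GLP-1R and a cAMP-responsive luciferase reporter were seeded in DMEM with 10% Nu serum, given compounds after 12 h, and incubated 24 h at 37 deg C. Luminescence was then read.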
# S2 tox: cell viability loss in ATXN counter-screen; S2 cells (HEK-293 line with an ATXN2-luciferase reporter) viability, CellTiter-Fluor protease fluorescence, 24 h; Potency, µM (series often up to 56.7 µM), most hits filed as cytotoxic; 400,000 tested, 0.49% active; AID 651635; note: nearly all actives have a fitted effect of over 40% in size
# A number is an active result; – = inactive; ? = inconclusive; · = not tested or not shown; ! = repeats disagree. This is a sample that favours compounds with a hit; in the whole collection about 3.7% have one here. Calls come from the whole dose curve; as a rule, active = well fitted curve in the direction sought with a large enough effect; inconclusive = small, poorly fitted or top-dose-only effect, or another doubt; inactive = no such curve, though single readings can be large; an effect the other way counts as inactive or inconclusive.
SMILES,TGFb SMAD3 inh,ATXN2 expr inh,GLP1R ag,HepG2 tox,GLP1R inv ag,S2 tox
COc1ccccc1N1CCN(S(=O)(=O)c2ccc3c(c2)NC(=O)C(C)S3)CC1 (stereo not drawn),?,–,–,–,10µM,–
CCCCN(C)c1nc(-c2ccco2)c2c(c1C#N)CC(C)(C)OC2,?,22µM,–,–,?,–
Cc1nc(SCC(=O)NC(C)(C#N)C2CC2)c2c(-c3cccs3)csc2n1 (stereo not drawn),–,–,–,–,6.31µM,?
CC(C)CCNC(=O)C(c1ccc(O)cc1)N(Cc1cccs1)C(=O)C1COc2ccccc2O1 (stereo not drawn),?,–,–,–,11.2µM,?
CSc1ccc(CN(C)C(=O)C(Cc2ccccc2)NC(=O)c2ccccc2)cc1 (stereo not drawn),–,–,–,–,?,–
CCn1c2ccccc2c2nnc(N3CCN(c4ccc(F)cc4)CC3)nc21,–,·,·,–,–,·
O=C1O[C@H]2[C@@H](OC(O)[C@@H]2O)[C@H]1O (stereo partly drawn),·,·,–,·,·,·
CNc1nc2cc([N+](=O)[O-])c([N+](=O)[O-])cc2nc1NC,7.1µM,?,–,–,?,–
CC(/C=C/C=C/c1ccccc1)=N/NC(=O)c1ccc2c(c1)OCCO2,–,–,–,11µM,–,–
CC(C)COc1ccc(C(=O)Nc2sc3c(c2C(=O)O)CC(C)(C)OC3)cc1,–,–,–,–,11µM,–
COC(=O)c1c(OCc2ccccn2)cc(=O)n2c1CCN(Cc1ccc3c(c1)CCCN3C)CC2,·,·,·,·,·,–
CC1(C)CNc2cc(NC(=O)c3cccnc3NCc3ccncc3)ccc21,·,–,·,·,·,·
O=C(Nc1ccc(F)cc1)c1ccc(Cn2nc(N3CCN(c4ccccc4)CC3)ccc2=O)o1,?,·,·,–,–,·
Cc1ccnc(Nc2nc(-c3ccc(O)c(O)c3)cs2)c1,14.1µM,–,–,–,–,?
COc1ccc(-c2cc(C(F)(F)F)c3c(n2)sc2c(O)cc(=O)[nH]c23)c(OC)c1,–,–,–,2.24µM,–,–
Cc1cccc(-c2nc(Nc3cccc(O)c3)c3ccccc3n2)c1,?,–,–,–,6.31µM,–
CCS(=O)(=O)N1CC(=O)N(c2cccc(C)c2C)C(C)(C(=O)NC2CCCCC2)C1 (stereo not drawn),?,·,·,–,–,·
CN1CC[C@@H](c2c(O)cc(O)c3c(=O)cc(-c4ccccc4Cl)oc23)[C@@H](O)C1,·,0.15µM,·,·,·,·
O=[N+]([O-])c1ccc(NCCCNS(=O)(=O)c2ccc(Cl)cc2)c(Cl)c1,–,?,–,–,11µM,?
Nc1ccc2nc(-c3ccccc3)sc2c1,–,?,–,–,8.9µM,–
COc1ccc(C(=O)CN2C(=O)N(c3ccc(C(C)=O)cc3)S(=O)(=O)c3ccccc32)cc1,–,–,–,–,–,–
CCOCCCNC(=O)/C(C#N)=C/c1ccc(Cl)c([N+](=O)[O-])c1,?,?,–,–,11µM,?
Cc1nc(SCC(=O)NCC(F)(F)F)c2c(-c3cccs3)csc2n1,–,·,–,–,?,–
FC(F)c1nc2nc(Cl)c(Cl)nc2[nH]1,–,·,–,–,14µM,–
CCCCC(=O)O[C@]1(C(=O)CO)CCC2C3CCC4=CC(=O)CCC4(C)C3C(O)CC21C (stereo partly drawn),·,·,–,·,·,·
SMILES,TGFb SMAD3 inh,ATXN2 expr inh,GLP1R ag,HepG2 tox,GLP1R inv ag,S2 tox
CCOC(=O)c1ccc(N2C(=O)c3n[nH]c(-c4cccs4)c3C2c2cccc(OC)c2)cc1 (stereo not drawn),1.8µM,?,–,–,?,?
CCOC(=O)C1=C(O)c2ccccc2C(=O)/C1=C\c1ccc(C)cc1,?,?,–,11µM,–,·
O=C(NCCOc1ccccc1)c1ccc2c(c1)OCO2,–,4.5µM,–,–,?,–
O=C(Oc1ccc(NC2=C(Cl)C(=O)c3ccccc3C2=O)cc1)c1ccc([N+](=O)[O-])cc1,–,·,–,–,–,?
Nc1nc(N)c2c(OCc3ccc(C(F)(F)F)cc3)cccc2n1,?,·,·,–,·,·
C=CC(=O)N1CCc2ccc(-n3c(=O)ccc4cnc5ccc(-c6cnn(C)c6)cc5c43)cc21,·,15.3µM,·,·,·,·
c1ccc(Nc2cccc(Nc3ccccc3)n2)cc1,–,–,–,–,?,–
COC(=O)c1c(-c2ccc(S(C)(=O)=O)cc2)sc2cc(OC)ccc12,–,–,–,–,–,–
NS(=O)(=O)c1ccc(NC(=S)NC2CCCCC2)cc1,–,–,–,–,?,–
CC1(C)CC2CC(C)(CN2S(=O)(=O)c2ccc(C(=O)Nc3ccc(Cl)c(S(=O)(=O)N4CCOCC4)c3)cc2)C1 (stereo not drawn),?,–,–,–,3.55µM,–
CCCCCN1C(C(=O)c2ccccc2)=C(NC(=O)c2ccc(OC)c(OC)c2)c2ccccc2S1(=O)=O,?,?,·,–,10µM,·
O=S(=O)(Nc1ccc(-c2ccc3nncn3n2)cc1)c1cc(F)ccc1F,–,–,–,–,–,–
CCCCNC1C(CC)C(CCC)C(C#N)(C#N)C1(C#N)C#N (stereo not drawn),10µM,–,–,–,?,?
CCn1c2ccccc2c2cc(CNCc3ccc(OC)cc3OC)ccc21,?,?,–,10µM,7.9µM,·
O=C(Oc1cccc2cccnc12)c1ccco1,12.6µM,–,–,–,10µM,–
O=C1C2C3C=CC(C3)C2C(=O)N1CCN1CCN(S(=O)(=O)c2ccc3ccccc3c2)CC1 (stereo not drawn),?,–,–,–,11.2µM,–
O=C(Oc1cccc2cccnc12)c1ccc2c(c1)OCCO2,?,–,–,–,3.98µM,–
Cc1cccc2nc(-c3cccnc3)c(Nc3ccc(C(C)C)cc3)n12,?,15.8µM,·,–,10µM,12.6µM
CC(=O)c1cccc(NC(=S)NCc2ccco2)c1,–,·,–,–,–,?
CC(=NNc1nc2ccccc2s1)c1ccncn1,?,?,–,–,–,·
OCCCNC(=S)Nc1ccc(Oc2ccccc2)cc1,–,·,–,–,–,–
O=C(NCc1ccccc1)C(c1ccc(C(F)(F)F)cc1)n1c(=O)c(-c2cc3ccccc3[nH]2)nc2ccccc21 (stereo not drawn),·,·,·,·,4.5µM,·
COc1ccc(-c2cc(=O)c3cc(O)ccc3o2)cc1,–,–,?,–,–,–
Cc1ccc(C)c(N2CCN(C(=O)CCCN3C(=S)NC(C)(C)CC3C)CC2)c1 (stereo not drawn),?,?,–,–,11µM,?
CCc1ccc2nc(N(CCN(C)C)C(=O)c3ccc4ccccc4c3)sc2c1,–,–,–,–,13µM,–
